# Laboratory results as given in PubChem BioAssay (EPA / NIEHS).
# Inconclusive results are not listed. The source made the active and inactive calls. How the source made its calls: active means hit-call score of the fitted dose curve at least 0.9, where 1 is the maximum; inconclusive means response in the unintended direction; inactive means score below 0.9.
# Assays:
# [1] = target: human Thyroid hormone Receptor alpha (TRa), THRA (gene 7067) (UniProt P10827); experiment: ATG_hTRa_XSP1: Attagene TRANS-FACTORIAL Multi-Species (XSP1) HepG2 Assay for human Thyroid hormone Receptor alpha (TRa) (AID 2283805)
# Procedure, shortened: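 Reporter transcripts from the human TRa-Gal4 TRANS unit quantified by RT-PCR, fluorescent labeling and capillary electrophoresis after 24 hours of chemical exposure in transfected HepG2 cells; medium contains 3 nM 6-alpha-fluorotestosterone. Positive direction fit against DMSO.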
# [2] = target: human Thyroid hormone Receptor beta (TRb), THRB (gene 7068) (UniProt P10828); experiment: ATG_hTRb_XSP1: Attagene TRANS-FACTORIAL Multi-Species (XSP1) HepG2 Assay for human Thyroid hormone Receptor beta (TRb) (AID 2283808)
# Procedure, shortened: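 Readout is reporter mRNA induction measured by RT-PCR, fluorescent labelling and capillary electrophoresis, fitted upward relative to DMSO. Transiently transfected human HepG2 cells expressing NR-Gal4 chimeras were dosed for 24 h, medium containing 3 nM 6-alpha-fluorotestosterone.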
# [3] = target: human Androgen Receptor (AR), AR (gene 367) (UniProt P10275); experiment: ATG_hAR_XSP2: Attagene TRANS-FACTORIAL Multi-Species (XSP2) HepG2 Assay for human Androgen Receptor (AR) (AID 2283820)
# Experimental: ATG_XSP2_multi-species_TRANS is a cell-based, multiplexed assay created by modifying the existing Attagene TRANS-FACTORIAL system to include a panel of nuclear receptors from some or all the following species: human (Homo sapiens), mouse (Mus musculus), frog (Xenopus laevis), zebrafish (Danio rerio), chicken (Gallus gallus), and turtle (Chrysemys picta). The ECOTOX-FACTORIAL format uses HepG2, a human liver cell line, with measurements taken at 24 hours after chemical dosing in a 24-well plate. Xsp2 included 3 nM 6-alpha-fluorotestosterone and 1.5 nM norgestrel to stimulate the androgen receptor.ATG_hAR_XSP2 is one of 29 assay components measured or calculated from the ATG_XSP2_multi-species_TRANS assay. It is designed to make measurements of mRNA induction, a form of inducible reporter, as detected with fluorescence intensity signals by Reverse transcription polymerase chain reaction (RT-PCR) and Capillary electrophoresis technology.The assay endpoint ATG_hAR_XSP2 was analyzed in the positive analysis fitting direction relative to DMSO as the negative control and baseline of activity. […] Furthermore, this assay endpoint can be referred to as a primary readout, because this assay has produced multiple assay endpoints where this one serves a reporter gene function. […]
# Sequence of human Thyroid hormone Receptor alpha (TRa), THRA (gene 7067) (P10827 whole entry, looked up, the tested form may be a part): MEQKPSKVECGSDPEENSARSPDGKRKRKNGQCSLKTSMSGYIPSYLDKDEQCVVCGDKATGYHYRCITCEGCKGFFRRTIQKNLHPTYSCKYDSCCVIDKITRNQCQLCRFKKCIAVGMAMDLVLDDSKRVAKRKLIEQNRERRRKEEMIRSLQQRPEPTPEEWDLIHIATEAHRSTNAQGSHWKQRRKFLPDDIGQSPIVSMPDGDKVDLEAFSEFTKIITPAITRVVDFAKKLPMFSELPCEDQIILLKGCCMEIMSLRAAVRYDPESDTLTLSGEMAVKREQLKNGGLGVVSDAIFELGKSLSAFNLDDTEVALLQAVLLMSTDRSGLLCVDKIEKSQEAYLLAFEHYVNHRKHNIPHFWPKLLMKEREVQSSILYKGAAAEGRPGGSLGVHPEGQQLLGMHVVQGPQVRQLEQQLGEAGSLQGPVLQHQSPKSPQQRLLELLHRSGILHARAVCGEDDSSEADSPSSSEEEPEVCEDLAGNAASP
# Sequence of human Thyroid hormone Receptor beta (TRb), THRB (gene 7068) (P10828 whole entry, looked up, the tested form may be a part): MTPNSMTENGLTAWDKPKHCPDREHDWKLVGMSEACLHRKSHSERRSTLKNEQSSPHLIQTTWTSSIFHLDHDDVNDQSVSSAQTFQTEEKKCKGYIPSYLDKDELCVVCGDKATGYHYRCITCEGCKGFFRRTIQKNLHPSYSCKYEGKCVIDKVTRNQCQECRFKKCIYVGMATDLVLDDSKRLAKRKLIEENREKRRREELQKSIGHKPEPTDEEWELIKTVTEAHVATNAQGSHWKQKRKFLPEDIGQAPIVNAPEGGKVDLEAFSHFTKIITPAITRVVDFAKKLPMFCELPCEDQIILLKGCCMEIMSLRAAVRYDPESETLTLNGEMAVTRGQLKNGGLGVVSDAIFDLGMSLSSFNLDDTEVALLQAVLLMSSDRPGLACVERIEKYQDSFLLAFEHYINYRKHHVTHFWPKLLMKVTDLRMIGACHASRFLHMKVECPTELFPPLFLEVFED
# Sequence of human Androgen Receptor (AR), AR (gene 367) (P10275 whole entry, looked up): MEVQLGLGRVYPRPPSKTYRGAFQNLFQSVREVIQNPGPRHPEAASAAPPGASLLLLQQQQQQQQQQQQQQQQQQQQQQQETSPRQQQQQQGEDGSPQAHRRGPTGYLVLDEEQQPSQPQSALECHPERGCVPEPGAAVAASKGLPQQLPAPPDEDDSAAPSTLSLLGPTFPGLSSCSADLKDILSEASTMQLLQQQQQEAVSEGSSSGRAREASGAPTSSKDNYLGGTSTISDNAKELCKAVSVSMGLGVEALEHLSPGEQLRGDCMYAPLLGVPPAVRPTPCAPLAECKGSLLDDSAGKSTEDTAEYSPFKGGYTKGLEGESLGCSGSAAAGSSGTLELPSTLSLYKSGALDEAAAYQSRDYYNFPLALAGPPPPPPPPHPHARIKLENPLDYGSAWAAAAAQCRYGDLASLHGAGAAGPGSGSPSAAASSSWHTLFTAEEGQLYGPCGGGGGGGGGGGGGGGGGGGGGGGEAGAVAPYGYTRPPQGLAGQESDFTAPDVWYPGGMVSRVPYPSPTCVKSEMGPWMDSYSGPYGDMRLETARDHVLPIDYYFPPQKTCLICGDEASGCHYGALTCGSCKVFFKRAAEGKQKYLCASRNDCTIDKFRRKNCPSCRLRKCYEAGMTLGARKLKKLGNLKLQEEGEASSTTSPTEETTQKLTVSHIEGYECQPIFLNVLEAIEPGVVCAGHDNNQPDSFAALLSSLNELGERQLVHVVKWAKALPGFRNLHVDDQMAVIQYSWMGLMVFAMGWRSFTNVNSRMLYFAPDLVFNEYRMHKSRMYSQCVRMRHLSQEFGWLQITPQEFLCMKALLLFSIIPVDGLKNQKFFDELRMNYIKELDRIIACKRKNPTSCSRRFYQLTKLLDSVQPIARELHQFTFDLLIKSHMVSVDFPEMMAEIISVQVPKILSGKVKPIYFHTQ
smiles,measurement,setting,value
CCCCCOC(=O)c1ccccc1C(=O)OCCCCC,outcome,[1],inactive
same,outcome,[2],inactive
CCC[CH2][Sn]([Cl])([CH2]CCC)[CH2]CCC,AC50,[1],86.5 nM (active)
same,AC50,[2],159 nM (active)
C[C@]12C=CC3=C4CCC(=O)C=C4CC[C@H]3[C@@H]1CC[C@@H]2O,AC50,[3],4.07 nM (active)
